Holding throughout (conditions): Compound concentration 20.0 uM, Protein concentration 2.0 uM, Result type QC Liability
For experiment [1], the target named is Tyrosine-protein kinase ABL1 (Homo sapiens) (UniProt P00519).
Experiment [2] addresses Cyclin-dependent kinase 2 (Homo sapiens) (UniProt P24941).
Experiment [3] concerns the target Casein kinase I isoform delta (Homo sapiens) (UniProt P48730).
For experiment [4], the target named is Glycogen synthase kinase-3 beta (Homo sapiens) (UniProt P49841).
Experiment [5] concerns the target Mitogen-activated protein kinase 1 (Homo sapiens) (UniProt P28482).
Experiment [6] has as its target T1, Aurora kinase A (Homo sapiens) (UniProt O14965).
T1 sequence (whole entry): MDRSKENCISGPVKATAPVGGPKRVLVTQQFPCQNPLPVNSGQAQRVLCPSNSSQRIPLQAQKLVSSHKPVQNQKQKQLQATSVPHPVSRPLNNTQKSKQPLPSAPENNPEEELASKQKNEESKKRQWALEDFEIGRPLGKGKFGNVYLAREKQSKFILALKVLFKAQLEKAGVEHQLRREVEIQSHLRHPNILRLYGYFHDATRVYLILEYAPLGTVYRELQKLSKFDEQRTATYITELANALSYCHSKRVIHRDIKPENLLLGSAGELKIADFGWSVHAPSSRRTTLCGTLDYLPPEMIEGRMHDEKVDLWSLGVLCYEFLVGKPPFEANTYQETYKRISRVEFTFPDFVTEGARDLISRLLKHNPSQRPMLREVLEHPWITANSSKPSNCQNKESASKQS

Numbered stars: 1 amine (or outer) side, 2 acyl side, 3 side chain; on linkers, the order of the positions; unused ones are H or OH. Bridge positions count the residues as written; N and C are the ends. Square brackets hold non-standard residues; d marks the D form. Peptide text beside a SMILES is read from it. I, II: the chains in the order shown. Hexamethylenediamine = C(CCCN[*:2])CCN[*:1]; Dip = N[C@H](C(=O)O)C(c1ccccc1)c1ccccc1; Chg = N[C@H](C(=O)O)C1CCCCC1; NMeA = CN[C@@H](C)C(=O)O

Chain of Casein kinase I isoform delta (Homo sapiens) (P48730 whole entry, looked up, canonical isoform): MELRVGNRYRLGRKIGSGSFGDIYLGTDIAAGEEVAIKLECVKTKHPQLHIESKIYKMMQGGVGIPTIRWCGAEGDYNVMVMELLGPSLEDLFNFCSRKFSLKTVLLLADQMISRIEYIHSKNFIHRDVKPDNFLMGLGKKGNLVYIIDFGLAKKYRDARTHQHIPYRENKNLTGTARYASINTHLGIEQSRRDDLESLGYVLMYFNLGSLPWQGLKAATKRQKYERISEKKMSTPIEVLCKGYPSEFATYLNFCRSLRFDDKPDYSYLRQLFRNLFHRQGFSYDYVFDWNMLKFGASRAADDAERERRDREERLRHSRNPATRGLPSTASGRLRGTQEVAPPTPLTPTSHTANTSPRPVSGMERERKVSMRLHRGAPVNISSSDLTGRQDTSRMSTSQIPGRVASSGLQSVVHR
Chain of Mitogen-activated protein kinase 1 (Homo sapiens) (P28482 whole entry): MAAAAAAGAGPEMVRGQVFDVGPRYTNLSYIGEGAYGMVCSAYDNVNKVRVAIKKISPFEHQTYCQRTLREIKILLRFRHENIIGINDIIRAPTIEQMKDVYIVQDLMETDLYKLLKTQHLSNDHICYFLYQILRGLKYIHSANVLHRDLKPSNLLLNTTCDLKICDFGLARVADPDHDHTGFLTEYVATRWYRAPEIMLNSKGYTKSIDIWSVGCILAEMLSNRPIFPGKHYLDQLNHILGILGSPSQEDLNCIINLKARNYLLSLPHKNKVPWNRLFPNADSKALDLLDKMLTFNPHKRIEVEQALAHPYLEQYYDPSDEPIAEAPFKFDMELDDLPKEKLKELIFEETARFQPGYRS
Chain of Tyrosine-protein kinase ABL1 (Homo sapiens) (P00519 whole entry): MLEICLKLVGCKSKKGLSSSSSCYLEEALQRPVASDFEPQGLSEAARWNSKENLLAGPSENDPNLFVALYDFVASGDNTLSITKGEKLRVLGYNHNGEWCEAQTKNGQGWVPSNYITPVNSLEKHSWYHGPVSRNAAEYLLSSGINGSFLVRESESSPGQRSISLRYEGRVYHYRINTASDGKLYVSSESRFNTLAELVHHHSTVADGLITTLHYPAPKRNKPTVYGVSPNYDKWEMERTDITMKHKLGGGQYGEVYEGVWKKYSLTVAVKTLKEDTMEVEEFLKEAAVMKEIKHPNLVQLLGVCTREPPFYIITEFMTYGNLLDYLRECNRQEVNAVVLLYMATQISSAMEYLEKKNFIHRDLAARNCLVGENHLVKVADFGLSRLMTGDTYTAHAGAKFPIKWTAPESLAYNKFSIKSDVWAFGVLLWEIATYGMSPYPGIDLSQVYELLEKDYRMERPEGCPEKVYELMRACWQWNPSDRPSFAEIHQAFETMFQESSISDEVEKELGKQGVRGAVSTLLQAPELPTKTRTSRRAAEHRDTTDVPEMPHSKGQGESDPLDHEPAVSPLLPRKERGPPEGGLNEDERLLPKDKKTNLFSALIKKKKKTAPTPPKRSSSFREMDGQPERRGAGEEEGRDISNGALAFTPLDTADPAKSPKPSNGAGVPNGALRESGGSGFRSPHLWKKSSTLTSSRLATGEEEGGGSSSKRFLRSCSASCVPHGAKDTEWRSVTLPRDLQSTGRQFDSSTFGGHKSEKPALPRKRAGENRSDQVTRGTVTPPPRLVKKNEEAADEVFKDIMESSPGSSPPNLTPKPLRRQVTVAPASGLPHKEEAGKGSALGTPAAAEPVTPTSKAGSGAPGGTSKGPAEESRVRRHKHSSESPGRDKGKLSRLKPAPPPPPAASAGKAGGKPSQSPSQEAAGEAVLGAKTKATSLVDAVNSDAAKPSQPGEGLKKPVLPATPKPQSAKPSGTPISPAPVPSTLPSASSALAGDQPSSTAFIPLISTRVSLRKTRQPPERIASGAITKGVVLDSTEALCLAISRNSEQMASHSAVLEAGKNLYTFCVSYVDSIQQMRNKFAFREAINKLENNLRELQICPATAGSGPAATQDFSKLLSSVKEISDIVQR
Chain of Glycogen synthase kinase-3 beta (Homo sapiens) (P49841 whole entry, looked up): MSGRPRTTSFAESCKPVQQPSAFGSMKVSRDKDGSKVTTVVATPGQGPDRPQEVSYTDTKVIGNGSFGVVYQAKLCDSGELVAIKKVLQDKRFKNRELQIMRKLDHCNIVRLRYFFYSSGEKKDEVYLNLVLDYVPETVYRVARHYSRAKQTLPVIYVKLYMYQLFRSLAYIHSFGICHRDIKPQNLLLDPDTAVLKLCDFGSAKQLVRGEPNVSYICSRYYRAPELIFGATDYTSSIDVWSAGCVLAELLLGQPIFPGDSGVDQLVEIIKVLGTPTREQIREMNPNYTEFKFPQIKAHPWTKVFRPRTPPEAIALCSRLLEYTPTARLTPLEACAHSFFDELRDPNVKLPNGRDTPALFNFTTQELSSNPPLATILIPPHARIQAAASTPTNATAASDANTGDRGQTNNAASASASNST

In the case of `CC(C)c1cnn2c(NCc3ccccc3)cc(NCCCCCCN)nc12`, the ΔTm in experiment [1] was -0.02 °C; in experiment [2] it was 1.03 °C; in experiment [3], 2.94 °C; in experiment [4], -0.56 °C; in experiment [5], 0.38 °C; in experiment [6], -1.2 °C.

In the case of `C[C@H](CCOc1cccc(CC(=O)O)c1)N(Cc1cccc(C(F)(F)F)c1Cl)CC(c1ccccc1)c1ccccc1`, the ΔTm is 0.51 °C in experiment [1]; 1.5 °C in experiment [2]; 0.57 °C in experiment [3]; -1.07 °C in experiment [4]; 0.41 °C in experiment [5]; -2.31 °C in experiment [6].

As for `c1ccc(C(OC2CCN(CCCc3nnn[nH]3)CC2)c2ccccc2)cc1`, the ΔTm was 0.21 °C in experiment [1]; 0.54 °C in experiment [2]; -0.14 °C in experiment [3]; 0.65 °C in experiment [4]; -0.05 °C in experiment [5]; -0.34 °C in experiment [6].

Consider `Cn1ccc(Cn2cnc(-c3ccc(F)cc3)c2-c2ccnc3[nH]ccc23)n1`, for which the ΔTm in experiment [1] was 0.71 °C; in experiment [2], 0.42 °C; in experiment [3] it was 6.32 °C; in experiment [4], -0.53 °C; in experiment [5], 0.21 °C; in experiment [6], -0.97 °C.

For the compound `Cc1c(CN2CCC3(CC2)CN(c2ncnc4sc(CC(F)(F)F)cc24)C3)ccc2c1cc(C#N)n2CC(N)=O`, the ΔTm is 0.27 °C in experiment [1]; -0.01 °C in experiment [2]; 0.92 °C in experiment [3]; 0.64 °C in experiment [4]; 0.12 °C in experiment [5]; 0.16 °C in experiment [6].

Take `O=C(Nc1cccc(Nc2nccc(Nc3cccc(C(F)(F)F)c3)n2)c1)C1CC1`: the thermal shift (ΔTm) in experiment [1] was 1.63 °C; in experiment [2] it was 1.44 °C; in experiment [3], 1.09 °C; in experiment [4], 3.86 °C; in experiment [5], 0.42 °C.

Take `CS(=O)(=O)c1cc(C2(NC(=O)c3cncc4c3cnn4-c3ccc(F)cc3)CC2)ccn1`: the ΔTm in experiment [1] is 0.11 °C; in experiment [2], 0.77 °C; in experiment [3] it was 0.73 °C; in experiment [4] it was -0.04 °C; in experiment [5], -0.47 °C; in experiment [6], 0.05 °C.

Take `COc1cccc(Cn2cc(C(=O)Nc3ccc(C)c(S(=O)(=O)N4CCOCC4)c3)c(-c3ccc(C)cc3)n2)c1`: the ΔTm in experiment [1] is 4.84 °C; in experiment [2] it was 3.65 °C; in experiment [3] it was -0.33 °C; in experiment [4], 1.92 °C; in experiment [5] it was -3.66 °C; in experiment [6], 3.73 °C.

Turning to `N#Cc1c(SCc2csc(-c3ccc(Cl)cc3)n2)nc(N2CCCC2)c(C#N)c1-c1ccc(OCCO)cc1`, the ΔTm is -0.51 °C in experiment [1]; 0.34 °C in experiment [2]; -2.01 °C in experiment [3]; 0 °C in experiment [4]; 4.1 °C in experiment [5]; -0.18 °C in experiment [6].

In the case of `Cc1nc2cccnc2n2c(-c3cc([C@@]4(O)CCCOC4)ccc3Cl)nnc12`, the thermal shift (ΔTm) in experiment [1] is -0.53 °C; in experiment [2] it was 0.88 °C; in experiment [3], 0.26 °C; in experiment [4], -0.63 °C; in experiment [5] it was 0 °C; in experiment [6] it was -0.06 °C.

For the compound `C[C@]12CC[C@@H]3c4ccc(O)cc4CC[C@H]3[C@@H]1C[C@H]1OC(=O)C[C@]12O`, the ΔTm in experiment [1] was -0.2 °C; in experiment [2], 0.7 °C; in experiment [3], 0.32 °C; in experiment [4] it was 0.78 °C; in experiment [5], 0.29 °C; in experiment [6] it was 0.5 °C.

Regarding `CN[C@@H](C)C(=O)N[C@H](C(=O)N1CCC[C@H]1C(=O)N[C@H](C(=O)NCCCCCCNC(=O)[C@@H](NC(=O)[C@@H]1CCCN1C(=O)[C@@H](NC(=O)[C@H](C)NC)C1CCCCC1)C(c1ccccc1)c1ccccc1)C(c1ccccc1)c1ccccc1)C1CCCCC1` (I: H-[NMeA][Chg]P[Dip] / II: H-[NMeA][Chg]P[Dip]; linker I:C-II:C via Hexamethylenediamine), the ΔTm was -0.65 °C in experiment [1]; -1.8 °C in experiment [2]; -0.57 °C in experiment [3]; -0.94 °C in experiment [4]; -1.01 °C in experiment [5]; -1.85 °C in experiment [6].

On to `CN(c1ccc(C(F)(F)F)cc1)S(=O)(=O)c1ccc(C(=O)Nc2nc(-c3ccccn3)cs2)cc1`, for which the ΔTm in experiment [1] is 7.05 °C; in experiment [2], 10.4 °C; in experiment [3], 5.15 °C; in experiment [4], 13.4 °C; in experiment [5] it was 1.92 °C; in experiment [6], 9.24 °C.

Turning to `CN(C)C/C=C/C(=O)Nc1cc2c(Nc3ccc(F)c(Cl)c3)ncnc2cc1OC[C@@H]1CCCO1`, the ΔTm in experiment [1] is 6.89 °C; in experiment [2] it was -0.1 °C; in experiment [3], 1.15 °C; in experiment [4] it was 2.63 °C; in experiment [5] it was -1.79 °C; in experiment [6], 1.39 °C.

In the case of `Cc1c(NC(=O)c2ccc(C(C)(C)C)cc2)cccc1-c1cn(C)c(=O)c(Nc2ccc(C(=O)N3CCOCC3)cc2)n1`, the ΔTm is 0.18 °C in experiment [1]; -0.38 °C in experiment [2]; 0.35 °C in experiment [3]; -2.28 °C in experiment [4]; -1.15 °C in experiment [5]; 1.86 °C in experiment [6].

With `COc1cc(-c2cc3ncccc3c(O[C@@H](C)[C@H]3CNC(=O)C3)n2)cc(OC)c1OC`, the ΔTm is 0.48 °C in experiment [1]; 0.19 °C in experiment [2]; 1.43 °C in experiment [3]; -0.57 °C in experiment [4]; 0.06 °C in experiment [5]; 2.08 °C in experiment [6].

As to `CC(F)(F)CN1C(=O)c2[nH]nc(-c3cccc4[nH]c(=O)oc34)c2C1c1ccc(Oc2cc(C(F)(F)F)cc(C(F)(F)F)c2)cc1` (centres undefined), the ΔTm in experiment [1] is 0.76 °C; in experiment [2] it was 0.46 °C; in experiment [3] it was 4.37 °C; in experiment [4], -4.17 °C; in experiment [5] it was 1.19 °C; in experiment [6] it was 0 °C.

Turning to `CN(C)C/C=C/C(=O)Nc1ccc(C(=O)Nc2cccc(Nc3ncc(Cl)c(-c4c[nH]c5ccccc45)n3)c2)cc1`, the ΔTm in experiment [1] was 6.42 °C; in experiment [2], 7.89 °C; in experiment [3] it was -0.47 °C; in experiment [4], 12.9 °C; in experiment [5], -1.25 °C; in experiment [6] it was 10.2 °C.

As to `CC[C@@H](C(=O)OC)n1c(=O)c2ccccc2n(Cc2cn(C)c3cccc(C)c23)c1=O`, the ΔTm is -0.76 °C in experiment [1]; 0.06 °C in experiment [2]; 0.32 °C in experiment [3]; -0.47 °C in experiment [4]; 0.23 °C in experiment [5]; -0.05 °C in experiment [6].

As for `CC(=O)Nc1ncc(CN2CCC[C@H](Cc3cc(C)nc(C)c3)C2)s1`, the ΔTm in experiment [1] was 0.26 °C; in experiment [2], -0.34 °C; in experiment [3], -0.41 °C; in experiment [4], -0.15 °C; in experiment [5] it was 0.35 °C; in experiment [6], 0.39 °C.

For `COc1c(NC(=O)c2cc3cccc(Oc4ccnc(C(=O)N5CCN(C)CC5)c4)c3n2C)cc(C(C)(C)C)cc1NS(C)(=O)=O`, the thermal shift (ΔTm) in experiment [1] was 0.38 °C; in experiment [2], -0.2 °C; in experiment [3], 0.73 °C; in experiment [4], -0.6 °C; in experiment [5], 0.86 °C; in experiment [6], -1.1 °C.

Take `CC(=O)N1CCN([C@H]2CCC[C@@H](NC(=O)c3cc4c(F)ccc(C)c4[nH]3)C2)CC1`: the ΔTm is 0.29 °C in experiment [1]; 0.89 °C in experiment [2]; 0.05 °C in experiment [3]; -0.56 °C in experiment [4]; 0.42 °C in experiment [5]; -0.61 °C in experiment [6].

Regarding `NC1(c2ccc(-c3nc4c(O)ccnn4c3-c3ccccc3)cc2)CCC1`, the ΔTm in experiment [1] was 0.22 °C; in experiment [2], -0.34 °C; in experiment [3] it was 0.07 °C; in experiment [4], -0.72 °C; in experiment [5], 0.46 °C; in experiment [6], 0.43 °C.

Regarding `N=C(N)NCCC[C@H](NC(=O)CC1(CC(=O)N2CCN(C3c4ccccc4NC(=O)c4ccccc43)CC2)CCCC1)C(=O)NCCn1c(=O)n(-c2ccccc2)n(-c2ccccc2)c1=O` (some centres undefined), the ΔTm in experiment [1] was -2.29 °C; in experiment [2], -1.3 °C; in experiment [3] it was -0.34 °C; in experiment [4], -1.99 °C; in experiment [5], -0.45 °C; in experiment [6] it was -0.47 °C.

For `O=C(Nc1ccc(-n2nc(-c3cccnc3)cc2C(F)(F)F)cn1)c1ccc(-c2ccccc2)c(F)c1`, the ΔTm in experiment [1] was -0.47 °C; in experiment [2], -0.05 °C; in experiment [3] it was -0.18 °C; in experiment [4] it was -0.91 °C; in experiment [5], 0.06 °C; in experiment [6] it was 0.04 °C.

For the origin of these results see ChEMBL document CHEMBL5308504, “Tm Shift (DSF) assay results for EUbOPEN Chemogenomics Library” (2023).
